Laboratory results reported in PubChem BioAssay (Tox21).
Inconclusive results are not listed. Values without a mark were called inactive. Active and inactive are the calls of the source. Calls come from the whole dose curve; as a rule, active = well fitted inhibition curve with a large enough effect in the signal ratio in the repeat runs (not every such curve was filed as active); inconclusive = weak or mixed curves, or effect the other way; inactive = no such curve, though single readings can be large or run the other way; the % refers to the signal ratio.

Each compound was assayed against Estrogen receptor beta (Homo sapiens) (UniProt Q92731) (assay: qHTS assay to identify small molecule antagonists of the estrogen receptor beta (ER-beta) signaling pathway (AID 1259378)). Details: ER-beta-UAS-bla HEK293T, beta-lactamase FRET ratio, 16 h; series mostly up to 92.4 µM; activity, negative = inhibition: at the top concentration.
Source text: National Center for Advancing Translational Sciences [NCATS]
NIH Chemical Genomics Center [NCGC]
U.S. Environmental Protection Agency [EPA]
National Institutes of Environmental Health Sciences [NIEHS]
National Toxicology Program [NTP]
U.S. Food and Drug Administration [FDA]
Estrogen receptor (ER), a nuclear hormone receptor, plays an important role in development, metabolic homeostasis and reproduction. Two subtypes of ER, ER-alpha and ER-beta, have similar expression patterns with some uniqueness in both types. Endocrine disrupting chemicals (EDCs) and their interactions with steroid hormone receptors like ER causes disruption of normal endocrine function. To identify the compounds that inhibit ER signaling, an ER-beta-UAS-bla GripTite cell line (Life Technologies, Madison, WI, USA) containing a beta-lactamase reporter gene under the control of an UAS response element was used to screen Tox21 10K compound library.
Tox21 Assay Protocol Summary:
ER-beta-UAS-bla HEK293T cells were dispensed at 2,000 cells/4 uL of assay medium containing 2% charcoal stripped FBS per well into black wall/clear-bottom 1536-well plates using a Multidrop Combi (ThermoFisher Scientific, Waltham, MA) dispenser. After the assay plates were incubated at a 37C and 5% CO2 for 6 hr, 23 nL of compounds dissolved in DMSO, positive controls or DMSO only was transferred to the assay plate by a Pintool station (Kalypsys, San Diego, CA), followed by addition of 1 uL (1nM as final concentration) of 17-beta-estradiol (E2) in assay medium using a BioRAPTR FRD (Flying Reagent Dispenser, Aurora Discovery, San Diego, CA). The plates were incubated at 37C and 5% CO2 for 16 hr. Then 1 uL of LiveBLAzerTM B/G FRET substrate was added using a Flying Reagent Dispenser, the plates were incubated at room temperature for 2 hours, and fluorescence intensity was measured by an Envision plate reader (PerkinElmer, Shelton, CT).
% is set by controls: 0 for no effect and ±100 for the full control effect; potency is the fitted concentration of half-maximal effect.

Estrogen receptor beta (Homo sapiens), sequence (Q92731 whole entry, looked up): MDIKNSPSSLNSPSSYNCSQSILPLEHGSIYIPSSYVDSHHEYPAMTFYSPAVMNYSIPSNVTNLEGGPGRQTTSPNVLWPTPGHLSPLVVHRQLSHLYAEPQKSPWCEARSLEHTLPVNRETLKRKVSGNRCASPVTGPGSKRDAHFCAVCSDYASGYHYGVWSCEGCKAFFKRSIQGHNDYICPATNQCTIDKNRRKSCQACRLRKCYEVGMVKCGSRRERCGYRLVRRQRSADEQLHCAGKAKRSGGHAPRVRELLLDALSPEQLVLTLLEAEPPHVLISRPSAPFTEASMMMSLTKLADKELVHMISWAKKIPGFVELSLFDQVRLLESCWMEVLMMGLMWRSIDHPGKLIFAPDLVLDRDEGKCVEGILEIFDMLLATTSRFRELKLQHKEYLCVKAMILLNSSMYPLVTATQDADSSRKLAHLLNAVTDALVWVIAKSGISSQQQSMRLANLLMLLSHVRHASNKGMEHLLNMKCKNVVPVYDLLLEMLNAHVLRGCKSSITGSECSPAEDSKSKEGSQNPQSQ

Compound | Potency | activity, negative = inhibition
O=c1c(-c2ccccc2)c1-c1ccccc1 | 10.6 µM (active) | 
CC(C)(C)C(=O)OCOC(=O)C1N2C(=O)CC2S(=O)(=O)C1(C)C (stereo not given) | 10.6 µM (active) | 
O=S1(=O)CC(Cl)(Cl)C(Cl)(Cl)C1 | 4.86 µM (active) | 
CCCCN(CCCC)C(=O)N(CCCC)CCCC |  | 15.8%
CC(C)CCCCCCCCCCCCCCC(=O)O |  | 0.008%
O=C(O)c1ccc(Cl)c(Cl)c1 |  | 2.35%
O=C(Oc1ccccc1)c1ccccc1C(=O)Oc1ccccc1 | 48.6 µM (active) | 
O=[N+]([O-])c1ccccc1Nc1ccccc1 |  | -2.42%
CC1(C)CCC(C)(C)c2cc(C(=O)Nc3ccc(C(=O)O)cc3)ccc21 | 43.3 µM (active) | 
CC(C)(C)NC(=O)[C@@H]1C[C@@H]2CCCC[C@@H]2CN1C[C@@H](O)[C@H](Cc1ccccc1)NC(=O)[C@H](CC(N)=O)NC(=O)c1ccc2ccccc2n1 | 17.5 µM (active) | 
Fc1ccc(C(c2ccc(F)cc2)N2CCN(C/C=C/c3ccccc3)CC2)cc1 | 16.8 µM (active) | 
OCCCCCCCCCCCCBr | 55.3 µM (active) | 
Cc1onc(-c2ccccc2Cl)c1C(=O)N[C@@H]1C(=O)N2[C@@H]1SC(C)(C)[C@@H]2C(=O)O |  | 11.3% [at 42.5 µM]
CCCC(C)c1ccccc1O (stereo not given) |  | 0.802%
CCc1cc(SCc2sc(-c3ccc(C(F)(F)F)cc3)nc2CN2CCN(c3ccc(OC)cc3)CC2)ccc1OCC(=O)O | 5.45 µM (active) | 
CCCCCOC(=O)CCCC |  | -8.85%
CC(C)(C)CC(C)(C)c1ccc(OCCOCC[N+](C)(C)Cc2ccccc2)cc1 | 26.6 µM (active) | 
ON=C1CCCC1 |  | 4.37%
COc1cc(-c2ccc(N=C=O)c(OC)c2)ccc1N=C=O |  | -0.393% [at 42.5 µM]
CCC(N)(CO)CO |  | -3.57%

Compound | Potency | activity, negative = inhibition
CN(C)CCCOC1(Cc2ccccc2)CCCCCC1 |  | 6.16% [at 42.5 µM]
Cc1ccc(-n2nc(C(C)(C)C)cc2NC(=O)Nc2ccc(OCCN3CCOCC3)c3ccccc23)cc1 | 26.6 µM (active) | 
Cc1cccc(S(=O)(=O)O)c1C |  | 18.2%
Clc1ccccc1C(c1ccccc1)(c1ccccc1)n1ccnc1 | 8.41 µM (active) | 
CC(C)OC(=O)c1cc2c(OCC(O)CNC(C)(C)C)cccc2[nH]1 (stereo not given) |  | -22.4% [at 42.5 µM]
C1CCCC1 |  | -3.11%
Nc1ccc2cc(S(=O)(=O)O)cc(O)c2c1N=Nc1ccccc1C(F)(F)F |  | 4.41%
O=C(NOCC1CC1)c1ccc(F)c(F)c1Nc1ccc(I)cc1Cl | 8.41 µM (active) | 
C[C@H]1[C@H]2CC[C@H]3[C@@H]4CC=C5C[C@@H](N(C)C)CC[C@]5(C)[C@H]4CC[C@]23CN1C |  | 2.2% [at 42.5 µM]
CCCCCOc1ccccc1/C(=C\SC)n1ccnc1 | 10.6 µM (active) | 
Clc1ccc(C(Cn2ccnc2)OCc2ccc(Sc3ccccc3)cc2)c(Cl)c1 (stereo not given) |  | -1.02% [at 42.5 µM]
O=C(N/N=C/c1ccccc1O)c1ccncc1 | 2.11 µM (active) | 
CCC1OCC(COc2ccc(Oc3ccccc3)cc2)O1 (stereo not given) |  | -1.01%
CCCCCCCCCCCCCCCS(=O)(=O)Oc1ccccc1 |  | 1.39% [at 42.5 µM]
N#CC1(c2ccc(F)cc2)CCC(=O)CC1 |  | -8.19% [at 42.5 µM]
NC(=O)N1C(=O)C(C(=O)c2cc(Cl)cs2)c2cc(F)c(Cl)cc21 (stereo not given) | 17.2 µM (active) | 
CC(C)(C)C(=O)OCOC(=O)[C@@H]1N2C(=O)[C@@H](NC(=O)[C@H](N)c3ccccc3)[C@H]2SC1(C)C |  | 1.59% [at 42.5 µM]
CC(C)c1ccc2c(c1)CC[C@H]1[C@](C)(CN)CCC[C@]21C | 61.1 µM (active) | 
OCCN1CCN(CC/C=C2/c3ccccc3Sc3ccc(C(F)(F)F)cc32)CC1 | 11.9 µM (active) | 
C[C@@H](NCCCc1cccc(C(F)(F)F)c1)c1cccc2ccccc12 | 10.6 µM (active) | 
